Measurements: PubChem BioAssay AID1159580 (chemical genetic matrix, 2015)
Screen size: about 5,500 compounds; about 2,000 (36%) were called active. About 18% were inconclusive and are not listed. Rule as the data show it: active = normalized growth mostly below about 0.91 (no sharp cut-off); inconclusive = no clear call, values can overlap the other calls; inactive = mostly above about 0.92. The list shows a part of the results.

Test: chemical genetic growth profiling, strain panel (AID 1159580);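 also: tested at 20 µM; growth read once vehicle control cultures reached saturation at 30 °C; 1 = growth at the plate median or of vehicle wells; lower values mean less growth of the strain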
Conditions: growth OD

Measured: normalized growth

CC[N+]1(C)CCCC(OC(=O)C(O)(c2ccccc2)c2ccccc2)C1 (stereo not given)
inactive: S. cerevisiae deletion strains, locus YJR066W, strain TOR1, active compounds read low 0.954 | S. cerevisiae deletion strains, locus YKL009W, strain mrt4, active compounds read low 1.01 | S. cerevisiae deletion strains, locus YKL068W, active compounds read low 1.01 | S. cerevisiae deletion strains, locus YKL085W, strain MDH1 (second series), active compounds read low 0.994 | S. cerevisiae deletion strains, locus YKL085W, strain MDH1, active compounds read low 0.994 | S. cerevisiae deletion strains, locus YKL160W, strain elf1, active compounds read low 1.01 | S. cerevisiae deletion strains, locus YKL190W, strain CNB1, active compounds read low 1.01 | S. cerevisiae deletion strains, locus YKR001C, strain vps1, active compounds read low 1.02 | S. cerevisiae deletion strains, locus YKR026C, strain gcn3, active compounds read low 1.04 | S. cerevisiae deletion strains, locus YKR091W, strain srl3, active compounds read low 1.02 | S. cerevisiae deletion strains, locus YLL001W, strain dnm1, active compounds read low 1.01 | S. cerevisiae deletion strains, locus YLL026W, active compounds read low 1.02 | S. cerevisiae deletion strains, locus YLL041C, strain sdh2, active compounds read low 1.02 | S. cerevisiae deletion strains, locus YLR027C, strain aat2, active compounds read low 1.01 | S. cerevisiae deletion strains, locus YLR039C, strain RIC1, active compounds read low 1.03 | S. cerevisiae deletion strains, locus YLR058C, strain SHM2, active compounds read low 1.01 | S. cerevisiae deletion strains, locus YLR102C, strain apc9, active compounds read low 1 | S. cerevisiae deletion strains, locus YLR113W, strain HOG1, active compounds read low 1.05 | S. cerevisiae deletion strains, locus YLR221C, strain rsa3, active compounds read low 1.01 | S. cerevisiae deletion strains, locus YLR258W, strain gsy2, active compounds read low 1.02 | S. cerevisiae deletion strains, locus YLR262C, strain YPT6 (second series), active compounds read low 1.02 | S. cerevisiae deletion strains, locus YLR262C, strain YPT6, active compounds read low 1.07 | S. cerevisiae deletion strains, locus YLR268W, strain sec22, active compounds read low 1.01 | S. cerevisiae deletion strains, locus YLR320W, strain mms22, active compounds read low 1.02 | S. cerevisiae deletion strains, locus YLR330W, strain CHS5, active compounds read low 1.01 | S. cerevisiae deletion strains, locus YLR342W, strain FKS1 (second series), active compounds read low 1.03 | S. cerevisiae deletion strains, locus YLR342W, strain FKS1, active compounds read low 1.03 | S. cerevisiae deletion strains, locus YLR357W, strain rsc2, active compounds read low 1.02 | S. cerevisiae deletion strains, locus YLR370C, strain arc18, active compounds read low 1.03 | S. cerevisiae deletion strains, locus YLR371W, strain rom2, active compounds read low 1.01 | S. cerevisiae deletion strains, locus YLR384C, strain iki3, active compounds read low 1.02 | S. cerevisiae deletion strains, locus YLR418C, strain cdc73, active compounds read low 1.03 | S. cerevisiae deletion strains, locus YML016C, strain PPZ1, active compounds read low 1 | S. cerevisiae deletion strains, locus YML032C, strain rad52, active compounds read low 1.02 | S. cerevisiae deletion strains, locus YML120C, strain ndi1, active compounds read low 1.01 | S. cerevisiae deletion strains, locus YML124C, strain tub3, active compounds read low 1.01 | S. cerevisiae deletion strains, locus YMR058W, strain fet3, active compounds read low 1.02 | S. cerevisiae deletion strains, locus YMR078C, strain ctf18, active compounds read low 0.998 | S. cerevisiae deletion strains, locus YMR125W, strain sto1, active compounds read low 1.02 | S. cerevisiae deletion strains, locus YMR129W, active compounds read low 1.03 | S. cerevisiae deletion strains, locus YMR205C, strain PFK2, active compounds read low 1.03 | S. cerevisiae deletion strains, locus YMR223W, strain ubp8, active compounds read low 1.03 | S. cerevisiae deletion strains, locus YMR231W, strain pep5, active compounds read low 1.03 | S. cerevisiae deletion strains, locus YMR263W, strain SAP30, active compounds read low 1.01 | S. cerevisiae deletion strains, locus YMR307W, strain GAS1, active compounds read low 1.1 | S. cerevisiae deletion strains, locus YNL067W, strain RPL9B, active compounds read low 1.01 | S. cerevisiae deletion strains, locus YNL071W, strain lat1, active compounds read low 1.02 | S. cerevisiae deletion strains, locus YNL128W, strain TEP1, active compounds read low 1.03 | S. cerevisiae deletion strains, locus YNL153C, strain GIM3, active compounds read low 0.997 | S. cerevisiae deletion strains, locus YNL183C, strain NPR1, active compounds read low 0.942 | S. cerevisiae deletion strains, locus YNL209W, strain ssb2, active compounds read low 1.02 | S. cerevisiae deletion strains, locus YNL233W, strain BNI4, active compounds read low 1.01 | S. cerevisiae deletion strains, locus YNL248C, strain rpa49, active compounds read low 1.02 | S. cerevisiae deletion strains, locus YNL250W, strain rad50, active compounds read low 1.01 | S. cerevisiae deletion strains, locus YNL271C, strain bni1, active compounds read low 1.03 | S. cerevisiae deletion strains, locus YNL298W, strain CLA4, active compounds read low 1.01 | S. cerevisiae deletion strains, locus YNL307C, strain MCK1, active compounds read low 1.02 | S. cerevisiae deletion strains, locus YNL322C, strain KRE1 (second series), active compounds read low 1.01 | S. cerevisiae deletion strains, locus YNL322C, strain KRE1, active compounds read low 1.01 | S. cerevisiae deletion strains, locus YNR049C, strain mso1, active compounds read low 1.02 | S. cerevisiae deletion strains, locus YNR052C, strain pop2, active compounds read low 1.02 | S. cerevisiae deletion strains, locus YOL006C, strain TOP1, active compounds read low 1 | S. cerevisiae deletion strains, locus YOL012C, strain htz1 0.812 | S. cerevisiae deletion strains, locus YOL147C, strain pex11, active compounds read low 1.01 | S. cerevisiae deletion strains, locus YOR001W, strain rrp6, active compounds read low 1.01 | S. cerevisiae deletion strains, locus YOR061W, strain CKA2, active compounds read low 1.01 | S. cerevisiae deletion strains, locus YOR069W, strain VPS5, active compounds read low 1.01 | S. cerevisiae deletion strains, locus YOR070C, strain gyp1, active compounds read low 1.01 | S. cerevisiae deletion strains, locus YOR080W, strain dia2, active compounds read low 1.01 | S. cerevisiae deletion strains, locus YOR083W, strain WHI5, active compounds read low 1.01 | S. cerevisiae deletion strains, locus YOR106W, strain vam3, active compounds read low 1.02 | S. cerevisiae deletion strains, locus YOR136W, strain idh2, active compounds read low 1.01 | S. cerevisiae deletion strains, locus YOR144C, strain elg1, active compounds read low 1.01 | S. cerevisiae deletion strains, locus YOR184W, strain ser1, active compounds read low 1 | S. cerevisiae deletion strains, locus YOR231W, strain MKK1, active compounds read low 1.03 | S. cerevisiae deletion strains, locus YOR265W, strain rbl2, active compounds read low 1.01 | S. cerevisiae deletion strains, locus YOR270C, strain vph1, active compounds read low 1.1 | S. cerevisiae deletion strains, locus YOR290C, strain snf2, active compounds read low 1.01 | S. cerevisiae deletion strains, locus YOR316C, strain cot1, active compounds read low 1.01 | S. cerevisiae deletion strains, locus YPL051W, strain arl3, active compounds read low 1.01 | S. cerevisiae deletion strains, locus YPL078C, strain atp4, active compounds read low 1.02 | S. cerevisiae deletion strains, locus YPL106C, strain sse1, active compounds read low 1.02 | S. cerevisiae deletion strains, locus YPL240C, strain hsp82, active compounds read low 1.04 | S. cerevisiae deletion strains, locus YPL256C, strain CLN2, active compounds read low 1.04 | S. cerevisiae deletion strains, locus YPR119W, strain clb2, active compounds read low 1.01 | S. cerevisiae deletion strains, locus YPR141C, strain kar3, active compounds read low 1.01 | S. cerevisiae deletion strains, locus YPR163C, strain tif3, active compounds read low 1.01 | S. cerevisiae deletion strains, locus YPR167C, strain met16, active compounds read low 1.01 | S. cerevisiae deletion strains, strain wtn01, active compounds read low 1.01 | S. cerevisiae strains, strain wild type, active compounds read low 1.01
